Rows were chosen to be rich in hits. Some 11% of all compounds tested hit in one or more screens of this group.
USP28 inh – human USP28 deubiquitinase inhibition. inhibition, % at 25 µM. 47,000 compounds, 3% hits. Q96RU2. purified USP28, Ub-rhodamine cleavage fluorescence, 30 min. AID 1645857
USP17 block – blocks human USP17 ubiquitin-rhodamine cleavage; purified USP17, Ub-rhodamine cleavage fluorescence, 3 h; inhibition, % at 50 µM; 47,000 compounds, 6.5% hits; AID 1645855
USP30 inh – blocks human USP30 ubiquitin-rhodamine cleavage. purified USP30, Ub-rhodamine cleavage fluorescence. 47,000 compounds, 5.3% hits. inhibition, % at 25 µM. AID 1645860. Q70CQ3
OTUD3 block – inhibitors of human OTUD3 deubiquitinase; Q5T2D3; purified OTUD3, Ub-rhodamine fluorescence, 2 h; inhibition, % at 25 µM; 47,000 compounds, 0.7% hits; AID 1645858
* hit, by the source's call; i = inactive; / = no result given. Cut-off read from the data, not from the text of the source: active = inhibition above about 30%; inactive = the rest.

SMILES | USP28 inh | USP17 block | USP30 inh | OTUD3 block
Cc1noc(CCC(=O)N2CCOC3(CC=CCN(Cc4ccccc4)C3=O)C2)n1 (stereo not drawn) | 2.4 | 3.2 | -19.8 | -1.5
CC1(C(=O)NC2CCCCCC2)Cc2ccccc2C(=O)N1CCN1CCOCC1 (stereo not drawn) | 11.1 | 18.8 | 35.4* | 7.8
CCC(C)NC(=O)Cn1cc(-c2nnc(CN3CCC(C)CC3)o2)c2ccccc21 (stereo not drawn) | 16.5 | 7.3 | 36.1* | 5.2
CC(C)(C)c1ccc(Nc2nc(-c3cccnc3)nc3ccccc23)cc1 | -18.9 | -13.0 | -68.3 | -8.1
CC1=C(C(=O)OCCc2ccccc2)C(c2ccc3c(c2)OCO3)NC(=O)N1 (stereo not drawn) | 33.9* | 13.9 | 38.9* | 12.1
COc1ccccc1[C@]12C[C@H]1CN(C(=O)Nc1ccncc1)c1cccnc1C2=O | 7.2 | 15.4 | 33.9* | 12.9
O=c1c2cc(Cl)ccc2ncn1Cc1csc(-c2ccccc2)n1 | 15.8 | 21.8 | 43.6* | 20.4
Cn1ccc(C(=O)N2CCN(c3nc4ccccc4s3)CC2)n1 | / | 9.3 | / | -0.1
O=C(c1nccc2ccccc12)N1CCC2(C1)Nc1cccnc1NC2=NC1CCCC1 (stereo not drawn) | -230.8 | -55.6 | i | -153.3
COc1cc(NC(=O)Cn2c(=O)n(-c3ccc(CC(=O)NCc4ccco4)cc3)c(=O)c3ccccc32)cc(OC)c1 | 9.4 | 3.8 | 9.5 | 13.2
O=C(Nc1ccc2c(c1)OCO2)C1CCN(C(=O)c2ccc3n[nH]nc3c2)CC1 | 45.0* | 26.0 | -13.1 | 6.8
O=C(COC(=O)c1ccc2ccccc2n1)Nc1ccc(Br)cc1 | -172.5 | -168.4 | i | -162.6
Cc1ccc(OCC(=O)Nc2cccc(-c3nc4ncccc4o3)c2)c(C)c1 | 15.9 | 19.8 | 59.0* | 1.3
Cc1nn(-c2ccc(F)cc2)c(C)c1S(=O)(=O)N1CCN(c2ccccn2)CC1 | 3.6 | 24.1 | 37.5* | 21.1
CCOc1cc2c(cc1OCC)C(c1c(OC)ccc3ccccc13)NCC2 (stereo not drawn) | 7.7 | 0.1 | 38.2* | 9.9
O=C(CN1C(=O)C(c2ccccc2)Oc2cccnc21)NCCCN1CCCCCC1 (stereo not drawn) | -15.2 | 40.9* | -61.1 | -11.8
Cc1ccc2c(c1)c(=O)c(C(=O)c1ccccc1)cn2CC(=O)Nc1ccccc1 | -29.5 | 59.2* | -44.2 | -2.6
COc1cc2c(cc1OC)C(C)N(C(=O)c1sccc1C)CC2 (stereo not drawn) | -6.9 | -10.2 | -8.7 | -3.3
COc1cc2c(=O)c(C(=O)c3ccc(F)cc3)cn(CC(=O)Nc3ccc(F)cc3)c2cc1OC | 1.3 | 32.7* | -18.7 | 3.3
O=C(NCc1ccc(F)cc1)c1cc(N2CCCC2)n2nccc2n1 | -41.1 | -56.4 | -151.1 | -33.0
Cc1ccccc1-c1nnc(-c2ccc(C(=O)N(C)Cc3cccc(F)c3)cc2)o1 | 20.5 | 23.4 | 39.7* | 18.2
CCn1cc(S(=O)(=O)NCc2ccccc2)c2cccnc21 | 22.2 | 41.1* | -25.5 | 16.1
CC(C(=O)Nc1cccc2ccccc12)(C(F)(F)F)C(F)(F)F | 0.3 | 6.1 | -17.2 | -0.4
COc1cc(NS(=O)(=O)c2ccc(NC(=O)COc3ccc(C)cc3Br)cc2)nc(OC)n1 | -5.4 | 25.5 | 45.3* | -0.8
O=S1(=O)NC(=NCCc2cccc(F)c2)c2ccccc21 | 6.2 | 49.4* | 33.5* | 9.6
SMILES | USP28 inh | USP17 block | USP30 inh | OTUD3 block
CC(Oc1ccc(Cl)cc1)C(=O)OCC(=O)Nc1ccc2[nH]c(=O)[nH]c2c1 (stereo not drawn) | 6.3 | 22.7 | -17.3 | -10.1
COc1ccc2[nH]c3c(c2c1)CCN1C(=O)N(c2ccccc2C(=O)NCCc2ccccc2)C(=O)[C@]31C | -11.9 | 10.9 | -21.1 | -5.7
Cc1ccnc(NC(=O)c2ccn(COc3ccc(Cl)cc3)n2)c1 | 25.3 | 46.6* | 71.7* | 14.5
Cc1nnc(C2CCN(CC(=O)Nc3ccc(C)c(Cl)c3)CC2)s1 | 9.8 | -0.6 | 7.8 | 1.4
O=C(CCc1nnc2n(Cc3ccc(Cl)cc3)c(=O)c3ccccc3n12)N1CCN(c2ccccc2)CC1 | 1.8 | -4.6 | 17.5 | -4.8
C(=C\c1nc(-c2cccc(-c3ccn[nH]3)c2)no1)/c1ccco1 | -29.7 | -4.9 | -177.5 | 5.5
CCOc1ccc(S(=O)(=O)n2ccc(C)n2)c2ccccc12 | / | 12.3 | / | 6.2
COc1ccc(CNC(=O)c2ccc(CNS(=O)(=O)c3ccc(NC(C)=O)cc3)cc2)cc1 | 12.5 | 41.1* | 36.8* | 7.6

From PubChem BioAssay
